Assay [1] can be described thus: yeast TOR pathway RPL19A-GFP modulators, primary screen, cell-based, S. cerevisiae, multiplex flow cytometry (AID 1862; in the data active = percent of DMSO control GFP below about 86%;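 note: lower values mimic rapamycin by blocking the RPL19A rise seen in DMSO cells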). Conditions: S. cerevisiae RPL19A-GFP strain, flow cytometry fluorescence, 3 h; at 10 µM; stronger effect = lower value. A general note: Flow cytometry measures light scatter and fluorescence of single cells or particles in a stream.
Assay [2] is described as follows: modulators of MEP2-GFP levels in yeast, primary screen, S. cerevisiae, multiplex flow cytometry (AID 1867;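 active = GFP response, as percent of the DMSO control, above the screen-wide mean plus 3 SD, about 139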;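 note: median GFP channel fluorescence of barcode-gated MEP2-GFP cells measured by flow cytometry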). The following applies: S. cerevisiae MEP2-GFP strain, 3 h, at 10 µM, stronger effect = higher value, 100% means same as DMSO wells.
Assay [3] can be described thus: modulators of CIT2-GFP expression in yeast, primary screen, S. cerevisiae, GFP fusion, multiplex flow cytometry (AID 1870;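 active = percent response above a set limit, the screen-wide mean plus 3 SD, cut at about 130% in these data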;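 note: barcoded CIT2-GFP strain pooled with four other GFP strains with rapamycin as positive control; median GFP fluorescence per well over plate mean of DMSO wells so 100% = DMSO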). The following applies: 3 h, at 10 µM, stronger effect = higher value.
The nature of assay [4]: modulators of LAP4-GFP expression in yeast, primary screen, S. cerevisiae, multiplex flow cytometry (AID 1873;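 active = GFP signal, as percent of the solvent control, above the screen mean plus 3 SD, about 149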). Conditions: 3 h, at 10 µM, stronger effect = higher value.
Assay [5] is described as follows: modulators of AGP1-GFP expression in yeast TOR pathway, primary screen, cell-based, multiplex flow cytometry, S. cerevisiae (AID 1887;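 active = GFP signal above the screen-wide mean plus 3 SD, that is over about 124.5% of the solvent control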;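 note: AGP1-GFP fusion strain of S. cerevisiae within a five-strain barcoded multiplex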). The following applies: 3 h, at 10 µM, stronger effect = higher value.
A short description of assay [6]: inhibitors of CD8+ T cell-vesicle binding, pilot screen, LFA-1/ICAM-1 modulator project, MLPCN validation set, flow cytometry (AID 2523;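 active = response below a set limit, under 55% cells CD8-positive and vesicle-bound, and CD8 cells' 90th-percentile brightness under 279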;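 for vesicle binding response: mean PE anti-B7-1 fluorescence of CD8+ cells relative to row control; 100% = QL9-loaded vesicles with DMSO vehicle in the same plate row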). The following applies: 2C mouse CD8+ T cells, at 7 µM, stronger effect = lower value; double positive events: measured here: CD8+/vesicle+ event percentage.
For assay [7], the target named is Integrin beta-1 (Homo sapiens) + Integrin alpha-4 (Homo sapiens) (UniProt P13612+P05556). Kind of assay: inhibition of HUTS-21 binding to VLA-4, pilot screen, VLA-4 allosteric modulator project, U937 cells, HUTS-21 mAb, flow cytometry, validation set (AID 2674;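 active = inhibition above 50%, about 3 SD of the validation set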;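 note: antibody binding induced by the VLA-4 ligand LDV present at three times its Kd; 0% = LDV ligand with antibody and no compound and 100% = antibody without LDV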). Conditions: HUTS-21 LIBS mAb binding, at 6.7 µM, stronger effect = higher value, binding induced by LDV ligand.
The nature of assay [8]: superoxide lowering in aged yeast cells, pilot screen, validation compound set (AID 2706;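 active = superoxide response below 65% of plate, a cut near 3 SD across the whole screen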;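 note: yeast exposed to compound for one week at 30 degrees C before staining; 100% = mean of all compound wells on the same plate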). The following applies: S. cerevisiae aging, superoxide DHE fluorescence; at 10 µM; stronger effect = lower value.
In assay [9] the target is Beta-adrenergic receptor kinase 1 (Homo sapiens) (UniProt P25098). Kind of assay: GRK2 binders displacing RNA aptamer, biochemical, validation, human GRK2, bead flow cytometry (AID 488806;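 active = aptamer binding inhibition above 30%, about 3 SD of noise from non-fluorescent compounds; inactive = inhibition at or below 30%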). The following applies: bead-bound GRK2, FAM-aptamer displacement, at 10 µM, stronger effect = higher value.
For assay [10], the target named is Beta-2 adrenergic receptor (Homo sapiens) (UniProt P07550). Briefly: beta2AR agonists driving receptor internalization, pilot screen, cell-based, FAP fluorogen, flow cytometry, validation set (AID 504459).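 Note: agonist-driven loss of surface beta2AR via internalization measured by FAP dye flow cytometry.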 The following applies: Am2.2-beta2AR cells, FAP surface receptor flow cytometry; at 10 µM; stronger effect = higher value.
Assay [11] deals with AP-2 complex subunit beta (Homo sapiens) (UniProt P63010). Kind of assay: inhibitors of arrestin peptide binding to AP2, pilot screen, biochemical, validation set, GST-AP2 beads, flow cytometry (AID 504541;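 active = inhibition above 54%, about 3 SD of non-fluorescent compounds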;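 note: AP2 carries R879A mutation and is captured from E. coli lysate; bead-bound FITC arrestin peptide fluorescence measuring arrestin peptide binding to AP2; 0% = DMSO wells and 100% = excess unlabeled arrestin peptide control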). The following applies: FITC arrestin peptide, at 10 µM, stronger effect = higher value, AP2 beta2 appendage fragment, R879A mutant.
A short description of assay [12]: yeast V-ATPase proton transport modulators, S. cerevisiae, pHLuorin, HTS validation (AID 504600; in the data active = response above about 15%;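 note: plate controls were DMSO for no effect and reference compound for full effect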). The following applies: S. cerevisiae pHLuorin cytosolic pH, at 10 µM, stronger effect = higher value.
The subject of assay [13] is anti-desmoglein-3 scFv antibody binding to human DSG3. Kind of assay: inhibitors of anti-DSG3 scFv binding to DSG3, pilot screen, biochemical, validation compound set, bead-based, flow cytometry (AID 588368;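 active = binding below the plate cutoff, the plate median minus 3 SD, with a reading above zero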;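 note: signal is the median channel fluorescence of bead-bound GFP antibody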). The following applies: Protein G beads, DSG3-Fc, scFv-GFP binding, at 10 µM, stronger effect = lower value.
Assay [14] can be described thus: inhibitors of fungal efflux pumps CDR1, CDR2, MDR1, pilot screen, validation compound set, multiplex, phenotypic (AID 588506;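 active = efflux inhibition above 0.42, the validation set average plus 4 SD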;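 note: Nile Red retained in cells so higher fluorescence means more efflux inhibition; 0 = negative control wells and 1 = enniatin B 25 µM full block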). The following applies: S. cerevisiae pump-expressing triplex, Nile Red efflux flow cytometry; at 10 µM; stronger effect = higher value; the pumps come from Candida albicans.
Assay [15] has as its target ATP-binding cassette sub-family B member 6 (Homo sapiens) (UniProt Q9NP58). Briefly: ABCB6 transporter inhibitors, pilot screen, K562-ABCB6 cells, flow cytometry, validation set (AID 588550;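 active = inhibition above the screen-wide mean plus 3 SD, about 51%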;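 note: 0% = DMSO wells and 100% = benzethonium chloride 70 µM positive control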). Conditions: K562-ABCB6 porphyrin accumulation, 1 h, at 10 µM, stronger effect = higher value.
Assay [16] can be described thus: promoters of myeloid differentiation in arrested cells, primary screen, cell-based, GFP/MAC1 double positive, flow cytometry, validation set (AID 588685;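 active = differentiation response of at least 50%, scaled between solvent and reference control, from cells with both markers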;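 note: compound exposure lasts four days before antibody staining and flow analysis; 0% = DMSO wells and 100% = 5 µM fulvestrant positive control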). The following applies: ER-HoxA9 marrow cells, stronger effect = higher value, normalized: vehicle 0, fulvestrant 100.

Records with an inconclusive call do not appear. Calls of active or inactive are those of the source.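 Rule for the calls, unless noted: active = percent response above 42, roughly 3 SD of non-fluorescent test compounds; inactive = the rest.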 Square brackets hold non-standard residues; d marks the D form. Peptide text beside a SMILES is read from it. ξ: configuration not given here. ξV = CC(C)C(N)C(=O)O

Chain of Beta-2 adrenergic receptor (Homo sapiens) (P07550 whole entry, looked up): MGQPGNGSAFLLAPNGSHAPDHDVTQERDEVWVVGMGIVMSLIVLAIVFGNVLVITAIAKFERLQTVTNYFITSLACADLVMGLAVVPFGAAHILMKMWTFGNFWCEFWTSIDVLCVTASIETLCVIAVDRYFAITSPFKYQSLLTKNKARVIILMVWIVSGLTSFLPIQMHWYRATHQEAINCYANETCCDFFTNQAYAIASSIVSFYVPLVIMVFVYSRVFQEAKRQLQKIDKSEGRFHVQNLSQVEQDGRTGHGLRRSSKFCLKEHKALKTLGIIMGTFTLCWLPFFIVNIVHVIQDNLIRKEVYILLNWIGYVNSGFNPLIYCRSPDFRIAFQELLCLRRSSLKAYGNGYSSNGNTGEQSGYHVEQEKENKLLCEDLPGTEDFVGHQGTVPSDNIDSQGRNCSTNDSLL
Chain of Beta-adrenergic receptor kinase 1 (Homo sapiens) (P25098 whole entry, looked up): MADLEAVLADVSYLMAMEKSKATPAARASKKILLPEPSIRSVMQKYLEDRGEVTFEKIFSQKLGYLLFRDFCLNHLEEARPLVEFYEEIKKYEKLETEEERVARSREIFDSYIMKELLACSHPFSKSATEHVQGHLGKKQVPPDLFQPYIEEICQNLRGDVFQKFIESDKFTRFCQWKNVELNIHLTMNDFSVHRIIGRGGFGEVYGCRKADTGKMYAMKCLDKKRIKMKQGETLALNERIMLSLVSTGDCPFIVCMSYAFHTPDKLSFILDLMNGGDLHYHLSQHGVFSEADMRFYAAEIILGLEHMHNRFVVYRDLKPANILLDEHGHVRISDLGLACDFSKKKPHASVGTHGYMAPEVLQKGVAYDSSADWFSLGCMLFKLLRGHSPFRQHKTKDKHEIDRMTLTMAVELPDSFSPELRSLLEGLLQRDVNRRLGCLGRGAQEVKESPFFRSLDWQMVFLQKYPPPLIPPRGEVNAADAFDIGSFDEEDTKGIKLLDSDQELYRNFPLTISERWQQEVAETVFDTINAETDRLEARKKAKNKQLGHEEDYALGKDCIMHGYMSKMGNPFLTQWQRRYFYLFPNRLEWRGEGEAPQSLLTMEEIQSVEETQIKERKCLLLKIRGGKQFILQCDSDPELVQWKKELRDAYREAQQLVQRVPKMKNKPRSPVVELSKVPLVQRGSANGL
Chain of Integrin beta-1 (Homo sapiens) + Integrin alpha-4 (Homo sapiens) (P05556 whole entry, looked up): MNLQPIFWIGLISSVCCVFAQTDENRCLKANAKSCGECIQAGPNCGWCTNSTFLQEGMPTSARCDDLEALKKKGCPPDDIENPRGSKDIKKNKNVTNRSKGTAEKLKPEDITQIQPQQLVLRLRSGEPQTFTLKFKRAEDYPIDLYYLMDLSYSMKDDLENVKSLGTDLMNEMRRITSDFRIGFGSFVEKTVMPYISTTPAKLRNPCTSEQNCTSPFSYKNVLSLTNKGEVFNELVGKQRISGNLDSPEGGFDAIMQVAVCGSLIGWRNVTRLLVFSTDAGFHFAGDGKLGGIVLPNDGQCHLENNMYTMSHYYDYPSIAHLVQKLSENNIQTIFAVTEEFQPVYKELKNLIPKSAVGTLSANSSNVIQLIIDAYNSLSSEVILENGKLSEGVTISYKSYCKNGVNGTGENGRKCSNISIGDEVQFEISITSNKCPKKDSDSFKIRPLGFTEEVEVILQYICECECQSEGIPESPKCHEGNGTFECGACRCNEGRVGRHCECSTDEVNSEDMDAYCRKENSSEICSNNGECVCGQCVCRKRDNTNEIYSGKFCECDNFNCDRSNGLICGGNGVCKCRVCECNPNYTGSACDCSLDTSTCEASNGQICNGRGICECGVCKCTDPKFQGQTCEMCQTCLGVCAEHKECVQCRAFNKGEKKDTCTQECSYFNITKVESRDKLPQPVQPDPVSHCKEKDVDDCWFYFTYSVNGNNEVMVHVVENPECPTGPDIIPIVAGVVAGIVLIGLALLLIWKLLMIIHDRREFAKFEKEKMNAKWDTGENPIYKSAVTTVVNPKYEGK
Chain of Integrin beta-1 (Homo sapiens) + Integrin alpha-4 (Homo sapiens) (P13612 whole entry, looked up): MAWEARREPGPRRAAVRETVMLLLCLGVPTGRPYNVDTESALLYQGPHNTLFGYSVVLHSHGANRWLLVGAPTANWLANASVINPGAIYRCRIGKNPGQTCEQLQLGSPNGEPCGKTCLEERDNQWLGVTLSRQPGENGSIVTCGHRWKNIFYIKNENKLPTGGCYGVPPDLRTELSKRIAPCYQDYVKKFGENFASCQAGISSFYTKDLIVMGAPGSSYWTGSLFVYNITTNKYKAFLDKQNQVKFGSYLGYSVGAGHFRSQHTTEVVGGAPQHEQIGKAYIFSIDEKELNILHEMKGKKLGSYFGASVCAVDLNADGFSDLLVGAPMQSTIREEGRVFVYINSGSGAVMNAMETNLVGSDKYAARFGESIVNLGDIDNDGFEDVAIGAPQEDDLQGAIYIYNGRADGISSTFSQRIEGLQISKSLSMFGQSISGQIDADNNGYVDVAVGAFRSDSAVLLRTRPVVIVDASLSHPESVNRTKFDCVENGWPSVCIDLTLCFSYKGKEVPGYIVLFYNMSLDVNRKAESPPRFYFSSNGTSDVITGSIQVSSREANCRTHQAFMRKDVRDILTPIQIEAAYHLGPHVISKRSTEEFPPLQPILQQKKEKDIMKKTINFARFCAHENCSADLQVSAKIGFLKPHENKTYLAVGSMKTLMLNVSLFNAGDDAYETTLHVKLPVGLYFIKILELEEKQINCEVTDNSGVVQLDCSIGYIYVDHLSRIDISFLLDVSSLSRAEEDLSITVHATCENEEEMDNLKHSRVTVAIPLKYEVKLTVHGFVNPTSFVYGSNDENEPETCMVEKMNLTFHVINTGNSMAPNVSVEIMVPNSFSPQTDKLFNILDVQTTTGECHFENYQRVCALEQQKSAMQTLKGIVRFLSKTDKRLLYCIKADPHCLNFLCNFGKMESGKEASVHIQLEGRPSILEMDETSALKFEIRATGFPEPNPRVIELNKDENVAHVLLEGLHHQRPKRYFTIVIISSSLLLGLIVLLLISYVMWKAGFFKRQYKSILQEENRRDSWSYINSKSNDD
Chain of AP-2 complex subunit beta (Homo sapiens) (P63010 whole entry, looked up, the tested form may be a part, one chain of several): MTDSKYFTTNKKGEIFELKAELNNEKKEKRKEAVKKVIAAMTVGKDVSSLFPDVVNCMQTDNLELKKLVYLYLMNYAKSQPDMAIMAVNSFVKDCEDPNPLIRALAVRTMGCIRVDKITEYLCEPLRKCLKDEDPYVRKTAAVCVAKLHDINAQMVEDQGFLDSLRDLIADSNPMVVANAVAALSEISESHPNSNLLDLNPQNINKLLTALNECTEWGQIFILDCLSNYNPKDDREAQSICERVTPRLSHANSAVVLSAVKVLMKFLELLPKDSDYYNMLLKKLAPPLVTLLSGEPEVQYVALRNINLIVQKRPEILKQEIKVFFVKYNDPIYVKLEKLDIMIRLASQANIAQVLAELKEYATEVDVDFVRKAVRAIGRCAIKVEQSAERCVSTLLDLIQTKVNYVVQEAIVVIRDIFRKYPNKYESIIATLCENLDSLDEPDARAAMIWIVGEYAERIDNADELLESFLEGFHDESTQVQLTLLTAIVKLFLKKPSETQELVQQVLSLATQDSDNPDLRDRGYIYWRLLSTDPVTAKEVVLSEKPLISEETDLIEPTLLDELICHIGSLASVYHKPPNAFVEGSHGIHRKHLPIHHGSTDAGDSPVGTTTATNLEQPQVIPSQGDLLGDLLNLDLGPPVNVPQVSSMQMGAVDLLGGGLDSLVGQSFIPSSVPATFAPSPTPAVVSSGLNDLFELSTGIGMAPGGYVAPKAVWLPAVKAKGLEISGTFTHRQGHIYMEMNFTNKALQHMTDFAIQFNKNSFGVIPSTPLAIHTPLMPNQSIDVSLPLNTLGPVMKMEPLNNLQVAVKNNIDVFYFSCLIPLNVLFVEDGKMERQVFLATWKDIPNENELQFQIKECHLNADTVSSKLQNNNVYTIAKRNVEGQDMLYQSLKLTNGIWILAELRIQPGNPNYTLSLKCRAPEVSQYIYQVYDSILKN
Chain of ATP-binding cassette sub-family B member 6 (Homo sapiens) (Q9NP58 whole entry, looked up): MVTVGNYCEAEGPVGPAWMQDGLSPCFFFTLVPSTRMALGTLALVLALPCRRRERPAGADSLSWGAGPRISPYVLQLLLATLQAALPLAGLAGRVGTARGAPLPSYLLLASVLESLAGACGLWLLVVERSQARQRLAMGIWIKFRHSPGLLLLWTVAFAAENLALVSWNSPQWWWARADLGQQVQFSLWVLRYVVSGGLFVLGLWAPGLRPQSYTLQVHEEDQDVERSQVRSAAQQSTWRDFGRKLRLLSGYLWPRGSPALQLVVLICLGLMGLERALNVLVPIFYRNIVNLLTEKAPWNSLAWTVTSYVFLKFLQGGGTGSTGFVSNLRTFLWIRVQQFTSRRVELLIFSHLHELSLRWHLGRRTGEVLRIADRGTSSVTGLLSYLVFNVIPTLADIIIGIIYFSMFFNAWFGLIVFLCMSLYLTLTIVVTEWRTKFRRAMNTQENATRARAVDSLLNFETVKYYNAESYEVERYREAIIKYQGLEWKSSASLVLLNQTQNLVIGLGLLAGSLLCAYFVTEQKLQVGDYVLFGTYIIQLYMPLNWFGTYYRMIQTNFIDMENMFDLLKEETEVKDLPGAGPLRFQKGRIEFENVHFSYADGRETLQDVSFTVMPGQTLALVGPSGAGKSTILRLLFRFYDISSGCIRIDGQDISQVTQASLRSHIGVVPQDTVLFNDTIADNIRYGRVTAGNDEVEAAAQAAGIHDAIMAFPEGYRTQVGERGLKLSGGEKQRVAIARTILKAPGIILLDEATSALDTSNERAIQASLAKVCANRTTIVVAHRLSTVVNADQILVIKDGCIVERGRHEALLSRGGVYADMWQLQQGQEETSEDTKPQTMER

With `CCCc1cc(=O)[nH]c(=S)[nH]1`, the percent of DMSO control GFP in assay [1] was 99.1% (inactive). In addition, the GFP response vs DMSO in assay [2] is 101% (inactive); in assay [4], 103% (inactive). Further, the percent response of DMSO control in assay [3] is 96.5% (inactive). Moreover, in [5], the GFP response, % of DMSO is 107% (inactive). In addition, the double positive events in assay [6] came to 61.7%. For the same compound, the vesicle binding response in assay [6] was 144% (inactive). Moreover, the inhibition in assay [7] was -2.43% (inactive); in assay [11], -5.08% (inactive); in assay [15] it was -3% (inactive). For the same compound, the superoxide response (% of plate) in [8] was 86.8% (inactive). Also, in assay [9], the aptamer binding inhibition is 0% (inactive). The response was -3.16% (inactive) in assay [10] and 12.1% (inactive) in assay [12]. In addition, the binding (% of control) in [13] was 101% (inactive). Also, in assay [14], the efflux inhibition (fraction of control) was 0.44 (active). In addition, in assay [16], the differentiation response was -1.65% (inactive).

On to `CCCC(=O)O[C@]1(C(=O)CCl)[C@@H](C)C[C@H]2[C@@H]3CCC4=CC(=O)C=C[C@]4(C)[C@@]3(F)C(=O)C[C@@]21C`, for which, in assay [1], the percent of DMSO control GFP is 93.7% (inactive). Besides, the results for the GFP response vs DMSO in assay [2] and in assay [4] were 134% (inactive) and 85.8% (inactive), respectively. Further, in assay [3], the percent response of DMSO control was 111% (inactive). Besides, the GFP response, % of DMSO in assay [5] was 87.3% (inactive). The compound also showed a double positive events in [6] of 65.1%. In assay [6], the vesicle binding response was 147% (inactive). Moreover, the inhibition in assay [7] was 1.61% (inactive); in [11], 11.3% (inactive); in assay [15], 8% (inactive). In addition, the superoxide response (% of plate) in assay [8] is 98.4% (inactive). In addition, the aptamer binding inhibition in assay [9] was 3% (inactive). For the same compound, the results for the response in assay [10] and in assay [12] were -4.94% (inactive) and -7.84% (inactive), respectively. Further, the binding (% of control) in assay [13] was 94.1% (inactive). Also, in assay [14], the efflux inhibition (fraction of control) was 0.23 (inactive). Besides, the differentiation response in assay [16] is 0% (inactive).

In the case of `COc1ccc(CCN(C)Cc2nc(Cc3ccc(OC)c(OC)c3)no2)cc1OC`, the percent of DMSO control GFP in [1] was 100% (inactive). For the same compound, the figures for the GFP response vs DMSO in assay [2] and in [4] were 105% (inactive) and 109% (inactive), respectively. For the same compound, the percent response of DMSO control in assay [3] was 102% (inactive). Moreover, the GFP response, % of DMSO in assay [5] is 108% (inactive). The double positive events in [6] came out at 62.5%. Moreover, the vesicle binding response in assay [6] is 222% (inactive). Besides, the inhibition in assay [7] is 15.1% (inactive); in assay [11], 2.64% (inactive); in assay [15], 1% (inactive). Also, in assay [8], the superoxide response (% of plate) is 92.6% (inactive). Further, the aptamer binding inhibition in [9] is 1% (inactive). The figures for the response in [10] and in assay [12] were -13.9% (inactive) and 8.73% (inactive), respectively. In assay [13], the binding (% of control) is 98.8% (inactive). Besides, the efflux inhibition (fraction of control) in assay [14] is 0 (inactive). The differentiation response in [16] was 29.5% (inactive).

Turning to `CC(=O)NC(C(=O)NCC(N)=O)C(C)C` (centres undefined) (Ac-[ξV]-Gly-NH2), the percent of DMSO control GFP in assay [1] is 104% (inactive). The GFP response vs DMSO in assay [2] is 93% (inactive); in assay [4], 95.3% (inactive). Moreover, the percent response of DMSO control in [3] is 111% (inactive). For the same compound, the GFP response, % of DMSO in [5] was 97.3% (inactive). This compound also came in with a double positive events in assay [6] of 65.3%. The vesicle binding response in assay [6] is 195% (inactive). Besides, the inhibition in assay [7] is -7.72% (inactive); in assay [11] it was -9.46% (inactive); in assay [15], 0% (inactive). In assay [8], the superoxide response (% of plate) was 93.7% (inactive). The aptamer binding inhibition in assay [9] was -2% (inactive). Moreover, the response in assay [10] was -7.22% (inactive); in assay [12], 0.49% (inactive). The binding (% of control) in assay [13] was 96.9% (inactive). Moreover, in [14], the efflux inhibition (fraction of control) is -0.2 (inactive). In assay [16], the differentiation response is 13.9% (inactive).

Turning to `Cc1cccc2c(=O)n3c(nc12)CCCCC3`, the percent of DMSO control GFP in assay [1] is 99.3% (inactive). The figures for the GFP response vs DMSO in [2] and in assay [4] were 101% (inactive) and 119% (inactive), respectively. Further, the percent response of DMSO control in assay [3] was 97.6% (inactive). Besides, the GFP response, % of DMSO in assay [5] is 104% (inactive). The compound further displayed a double positive events in assay [6] of 57%. For the same compound, in assay [6], the vesicle binding response was 172% (inactive). The inhibition in [7] is -14.5% (inactive); in [11], -3.62% (inactive); in assay [15], 2% (inactive). For the same compound, the superoxide response (% of plate) in [8] was 105% (inactive). The aptamer binding inhibition in [9] is -3% (inactive). The response in [10] was -4.11% (inactive); in assay [12], 0.7% (inactive). Besides, the binding (% of control) in assay [13] was 105% (inactive). For the same compound, the efflux inhibition (fraction of control) in assay [14] was -0.41 (inactive). In addition, in [16], the differentiation response was 36.4% (inactive).

On to `OCC(O)CN1CCN(c2ccccc2)CC1` (centres undefined), for which, in assay [1], the percent of DMSO control GFP is 99.3% (inactive). Moreover, the GFP response vs DMSO in [2] and in [4] was 103% (inactive) throughout. Further, in [3], the percent response of DMSO control was 90.5% (inactive). The GFP response, % of DMSO in assay [5] was 102% (inactive). In [6], the double positive events was determined as 59.4%. In assay [6], the vesicle binding response is 145% (inactive). Moreover, the inhibition in assay [7] is 9.1% (inactive); in [11] it was -3.7% (inactive); in assay [15], 9% (inactive). Besides, in [8], the superoxide response (% of plate) is 99.2% (inactive). For the same compound, in assay [9], the aptamer binding inhibition was 7% (inactive). Also, the response is -29.2% (inactive) in [10] and -24.2% (inactive) in assay [12]. The binding (% of control) in assay [13] was 96.2% (inactive). Further, the efflux inhibition (fraction of control) in assay [14] is -0.04 (inactive). Further, in assay [16], the differentiation response is 11.8% (inactive).

`Cc1cc(C)cc(Nc2nc3c([nH]2)c(=O)n(C)c(=O)n3C)c1`: the percent of DMSO control GFP in assay [1] is 102% (inactive). Also, the GFP response vs DMSO in [2] was 105% (inactive); in assay [4], 103% (inactive). Moreover, the percent response of DMSO control in assay [3] was 112% (inactive). Further, the GFP response, % of DMSO in [5] is 105% (inactive). The same compound yielded a double positive events in assay [6] of 63.9%. Also, in assay [6], the vesicle binding response was 212% (inactive). In addition, the inhibition was 6.95% (inactive) in [7], 61% (active) in assay [11] and -9% (inactive) in assay [15]. The superoxide response (% of plate) in assay [8] is 89.7% (inactive). In addition, in assay [9], the aptamer binding inhibition is -6% (inactive). Further, the response in assay [10] is 6.07% (inactive); in assay [12], -8.26% (inactive). Further, the binding (% of control) in [13] was 102% (inactive). For the same compound, the efflux inhibition (fraction of control) in [14] is -0.14 (inactive). The differentiation response in assay [16] was 10.1% (inactive).

A word on the inhibition: it is the change of the read-out against control, counted positive when it falls.

The values are drawn from PubChem BioAssay.
